Most compounds without a hit are left out; they make up all but 0.43% or so of the library.
RGS12 GoLoco inh-1 – inhibitors of human Gai1-RGS12 GoLoco interaction (red fluorophore); P63096; Gai1:RGS12 GoLoco peptide FP, rhodamine, 10 min; Potency, µM (top dose mostly 61.6 µM), most hits filed as inhibitors; actives 0.44% (n = 230,000); active = well fitted inhibition curve with a large enough effect, not every such curve was filed as active; inactive = no such curve, though single readings can be large or run the other way; also: nearly all actives have a fitted effect of over 30% in size
Tb PFK inh-1 – inhibitors of T. brucei phosphofructokinase; O15648; T. brucei PFK, ADP-Glo luminescence; Potency, µM (titrated, usually from 57.5 µM), hits mostly inhibitors; actives 0.17% (n = 330,000); AID 485367; also: nearly all actives have a fitted effect of over 60% in size
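ADP-Glo luminescence quantified ADP after 45 min at room temperature, with 1.25 nM T. brucei PFK, 0.1 mM ATP and 0.5 mM fructose-6-phosphate in pH 8.0 TEA buffer. qHTS titrations up to 57 µM; curves classified by quality.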
Menin MLL FP TR – displaces Texas Red mutant MLL peptide from human menin. actives 0.23% (n = 270,000). O00255. Menin + Texas Red MLL mutant peptide, fluorescence polarization. Potency, µM (doses to about 61.6 µM), most hits filed as inhibitors; active = well fitted inhibition curve with a large enough effect in the polarisation, with a control signal flat, not every such curve was filed as active; inconclusive = small, poorly fitted or top-dose-only effect, or effect the other way, or a change in a side signal; inactive = no such curve, though single readings can be large or run the other way; the % refers to the polarisation
CXXC DNA block – MLL CXXC-DNA interaction inhibition. AID 2662. Potency, µM (titrated, usually from 115 µM), actives largely listed as inhibitors. MLL-CXXC / FITC-HOXA9 DNA fluorescence polarization. actives 0.037% (n = 290,000); active = well fitted inhibition curve with a large enough effect in the polarisation, with a control signal flat, not every such curve was filed as active; inconclusive = small, poorly fitted or top-dose-only effect, or effect the other way, or a change in a side signal; inactive = no such curve, though single readings can be large or run the other way; the % refers to the polarisation
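Steps: dispense CXXC domain solution (7 uM) → pin compounds or unlabeled HOX-A9 DNA control → 5 min ambient → add FLSN-HOX-A9 solution (50 nM) → spin → 30 min ambient → fluorescence polarization. Tris pH 7.5/NaCl/DTT/BSA buffer.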
Menin MLL FP FL – displaces fluorescein MLL peptide from human menin; Fluorescence polarization, fluorescein-MLL peptide displacement from menin; FP activity change, % at 61.4 µM; 290,000 tested, under 10 active; active = well fitted curve in the direction sought with a large enough effect in the polarisation, not every such curve was filed as active; inconclusive = small, poorly fitted or top-dose-only effect, or effect the other way, or a change in a side signal; inactive = no such curve, though single readings can be large or run the other way; the % refers to the polarisation
RGS12 GoLoco inh-2 – confirmation of human RGS12 GoLoco motif inhibitors. AID 2390. shares compounds with RGS12 GoLoco inh-1. Gai1/rhodamine-RGS12 GoLoco peptide fluorescence polarization. actives 50% (n = 110). Potency, µM (titrated, usually from 57.1 µM), usual class: inhibitors
MLL CXXC Fl – inhibitors of human MLL CXXC domain-DNA interaction. MLL CXXC-DNA binding, fluorescein FP. actives 70% (n = 200). Potency, µM (highest dose often 345 µM), usual class: inhibitors. shares compounds with CXXC DNA block; also: nearly all actives have a fitted effect of over 80% in size
MLL CXXC FP-TR – inhibitors of human MLL CXXC domain-DNA interaction, Texas Red format; shares compounds with CXXC DNA block; Potency, µM (titrated, usually from 345 µM), hits mostly inhibitors; MLL CXXC-DNA binding, Texas Red fluorescence polarization; actives 40% (n = 200); AID 624161; also: nearly all actives have a fitted effect of over 75% in size
MLL CXXC HTRF – MLL CXXC-DNA interaction inhibition, HTRF readout; shares compounds with CXXC DNA block; MLL CXXC-DNA binding, HTRF, biochemical; Potency, µM (titrated, usually from 172 µM), actives largely listed as inhibitors; actives 30% (n = 210); also: nearly all actives have a fitted effect of over 80% in size
TbPFK ATP – Tb phosphofructokinase inhibition, orthogonal luminescence; Potency, µM (top dose mostly 57.5 µM); AID 504636; actives 47% (n = 1,100); shares compounds with Tb PFK inh-1; Tb PFK enzyme, ATP depletion, Kinase-Glo Plus luminescence; calls by dose curve; also: nearly all actives have a fitted effect of over 60% in size
Tb PFK inh-2 – T. brucei PFK enzyme inhibition, hit validation | purified T. brucei PFK, ADP-Glo luminescence, 45 min | actives 41% (n = 1,100) | AID 504637 | shares compounds with Tb PFK inh-1 | Potency, µM (series often up to 57.5 µM), actives largely listed as inhibitors; also: nearly all actives have a fitted effect of over 60% in size
Numbers stand for hits; – = inactive; ? = inconclusive; · = not tested or not shown; ! = repeats disagree; [ ] = dose if it differs, or a comment. Unless noted, calls follow the shape of the dose curve; as a rule, active = well fitted curve in the direction sought with a large enough effect; inconclusive = small, poorly fitted or top-dose-only effect, or another doubt; inactive = no such curve, though single readings can be large; an effect the other way counts as inactive or inconclusive.

SMILES	RGS12 GoLoco inh-1	Tb PFK inh-1	Menin MLL FP TR	CXXC DNA block	Menin MLL FP FL	others
CCc1c2c(nc3ccc(OC(=O)N4CCC(N5CCCCC5)CC4)cc13)-c1cc3c(c(=O)n1C2)COC(=O)C3(O)CC (configuration not stated)	·	·	–	·	–
CCOc1ccc(NC(=O)Cn2sc3nc(C)cc(C)c3c2=O)cc1	16µM	?	·	–	–	RGS12 GoLoco inh-2=?;TbPFK ATP=?;Tb PFK inh-2=8.5µM
Cc1ccc(NC(=O)Cn2sc3nc(C)cc(C)c3c2=O)c(Cl)c1	18µM	11µM	·	–	?	RGS12 GoLoco inh-2=11µM;TbPFK ATP=?;Tb PFK inh-2=6µM
C[C@]12C[C@@](C)(C=C1/C=C/c1ccc(F)cc1)C(=O)C[C@H]2c1ccc(F)cc1	–	·	–	·	–
O=C(COC(=O)c1ccc(Cl)c(S(=O)(=O)N2CCOCC2)c1)Nc1ccc2[nH]c(=O)[nH]c2c1	·	?	·	·	·	TbPFK ATP=?;Tb PFK inh-2=?
C=Cc1c(C)c2cc3[nH]c(cc4nc(cc5nc(cc1[nH]2)C(C)=C5CCC(=O)O)C(CCC(=O)O)=C4C)c(C)c3C=C	13µM!	?	?	20µM!	–	MLL CXXC Fl=?;MLL CXXC FP-TR=45µM;MLL CXXC HTRF=39µM
Cc1cc(C)c2c(=O)n(CC(=O)Nc3ccc(Cl)cc3)sc2n1	25µM	8.5µM	·	–	–	RGS12 GoLoco inh-2=?;TbPFK ATP=?;Tb PFK inh-2=3.8µM
COc1ccc(C2C=C3CNS(=O)(=O)C3CC2OC(=O)c2ccc(C(F)(F)F)cc2)cc1 (configuration not stated)	·	·	–	·	–
O=c1ccc2[n+]([O-])c3ccc(O)cc3oc-2c1	10µM	?	·	35µM	?	MLL CXXC Fl=?;MLL CXXC FP-TR=2.2µM;MLL CXXC HTRF=?
CCCCc1c(O)c2ccccc2n(CCCC)c1=O	–	–	–	–	–
OC1OC[C@@H](O)[C@H](O)[C@@H]1O (some centres not stated)	–	·	–	–	–
O=C(CSc1nc2ccccc2c(=O)n1Cc1ccc(F)cc1)NCc1cccs1	–	–	–	7.9µM	–	MLL CXXC Fl=–;MLL CXXC FP-TR=–;MLL CXXC HTRF=–
Cn1nnnc1SCC(=O)N1CCN(c2ccc(Cl)cc2)CC1	–	–	–	–	–	RGS12 GoLoco inh-2=14µM
Cc1ccc2c(c1)sc(C)[n+]2CCCS(=O)(=O)[O-]	–	?	–	–	–	TbPFK ATP=–;Tb PFK inh-2=–
Cc1cc(/C=C2\C(=O)NC(=O)N(c3ccccc3)C2=O)c(C)n1-c1ccc(C(=O)O)c(Cl)c1	·	–	–	?	–	MLL CXXC Fl=–;MLL CXXC FP-TR=113µM;MLL CXXC HTRF=–
COc1ccc2c(c1)O[C@@H](c1cccc(C(F)(F)F)c1)[C@H](OC(=O)NC1CCCC1)C2=O	–	·	–	·	–
Cc1ccc2c(c1)-c1ccccc1S(=O)(=O)N2	–	–	–	–	–
CCc1cccc(NC(=O)CSC2=NS(=O)(=O)c3ccccc32)c1	–	–	–	32µM	–	MLL CXXC Fl=89µM;MLL CXXC FP-TR=113µM;MLL CXXC HTRF=15µM
Cc1cc(/C=C2\C(=O)NC(=O)N(c3ccccc3F)C2=O)c(C)n1-c1cc(C(=O)O)cc(C(=O)O)c1	·	–	–	13µM	–	MLL CXXC Fl=8µM;MLL CXXC FP-TR=22µM;MLL CXXC HTRF=24µM
Cc1cc(C)c2c(=O)n(CC(=O)Nc3cccc(F)c3)sc2n1	32µM	7.6µM	·	–	–	RGS12 GoLoco inh-2=32µM;TbPFK ATP=?;Tb PFK inh-2=4.8µM
O=C1C2CC=C(Cl)CC2C(=O)N1CCCCCCN1C(=O)C2CC=C(Cl)CC2C1=O (configuration not stated)	–	?	–	–	?	TbPFK ATP=?;Tb PFK inh-2=?
O=C(c1cccn(Cc2ccc(Cl)c(Cl)c2)c1=O)N1CCOCC1	–	?	·	–	–
Cc1nn(C)c(C)c1N1C(=O)c2cccc3c(N)ccc(c23)C1=O	22µM	–	–	?	?	RGS12 GoLoco inh-2=13µM
Nc1nc2c(s1)CCc1c-2cnn1-c1ccccc1	–	–	–	32µM	–	MLL CXXC Fl=?;MLL CXXC FP-TR=?;MLL CXXC HTRF=31µM
CCCC(=O)Nc1ccc(OC[C@@H](O)CNC(C)C)c(C(C)=O)c1	–	·	–	–	–
CNc1ccccc1	–	–	·	·	·
Oc1ccc2c3c1OC1C(O)CC[C@]4(O)C(C2)N(CC2CCC2)CC[C@]314 (some centres not stated)	28µM	·	–	·	–	RGS12 GoLoco inh-2=–
FC(F)(F)c1cccc(NC(=S)NNC(=S)Nc2cccc(C(F)(F)F)c2)c1	–	–	·	–	–
C[N+]1(CC2COC(c3ccccc3)(C3CCCCC3)O2)CCCCC1 (configuration not stated)	·	·	–	–	–
Cc1cc(/C=C2\C(=O)NC(=O)N(c3ccc(F)cc3)C2=O)c(C)n1-c1cccc(C(=O)O)c1	–	–	–	–	–

High-throughput results from PubChem BioAssay.
